Calls of active or inactive are those of the source.
Experiments:
[1] = E. coli DRC41 culture turbidity changes, primary screen, E. coli filamentation inducer project, strain DRC41, OD650, 48 h (AID 1152);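 note: E. coli MC1000 strain DRC41 lacking acrAB efflux pump and sulA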; conditions: E. coli DRC41 (acrAB sulA), higher = more signal, called active from +8 up or from −8 down
[2] = small-molecule binders of probe aLefty1, primary screen, biochemical, small-molecule microarray, 635/667 nm fluorescence (AID 1153); conditions: higher = more signal;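 note: score merges spot fluorescence with signal-to-noise ratio from the scanned slide images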
[3] = PSAC antagonists in infected red cells, primary screen, cell-based, P. falciparum Indochina, OD700, 1 h (AID 1154); conditions: P. falciparum Indochina infected RBC osmotic lysis, higher = more signal, called active from +8 up or from −8 down
[4] = PSAC antagonists in infected red cells, primary screen, cell-based, P. falciparum Indochina, OD700, 2 h (AID 1155);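 note: lysis reports solute entry through the parasite surface anion channel PSAC; channel blockers reduce lysis of infected cells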; conditions: P. falciparum Indochina infected erythrocytes, osmotic lysis OD700; higher = more signal, called active from +8 up or from −8 down
[5] = osmotic lysis modulators in infected erythrocytes, primary screen, PSAC antagonist project, cell-based, P. falciparum Indochina, OD700, 3 h (AID 1156); conditions: higher = more signal, called active from +8 up or from −8 down
[6] = PSAC antagonists in infected red cells, primary screen, cell-based, P. falciparum Indochina, OD700, 18 h (AID 1157); conditions: P. falciparum Indochina infected erythrocytes, osmotic lysis OD700, 18 h; higher = more signal, called active from +8 up or from −8 down
[7] = modulators of S6 phosphorylation in cells, primary screen, cell-based, A549, cytoblot, luminescence, serum-stimulated (AID 1158); conditions: A549 phospho-S6 cytoblot, 5 h, higher = more signal;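 note: serum-stimulated A549 lung adenocarcinoma cells; signal is phosphorylated S6 detected by cytoblot immunostaining with HRP secondary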
[8] = target: NADPH oxidase 2 (Homo sapiens) (UniProt P04839); experiment: NOX2-dependent H2O2 signal modulators, primary screen, NOX inhibitor project, cell-based, HEK293-NOX2, PMA-stimulated, Amplex Red fluorescence (AID 1159); conditions: 45 min, higher = more signal, called active from +8 up or from −8 down; note: test concentration not given here
[9] = target: NADPH oxidase 4 (Homo sapiens) (UniProt Q9NPH5); experiment: NOX4-dependent H2O2 signal modulators, primary screen, NOX inhibitor project, cell-based, HEK293-NOX4, tetracycline-induced, Amplex Red fluorescence (AID 1160); conditions: 45 min, higher = more signal, called active from +8 up or from −8 down
[10] = target: NADPH oxidase 5 (Homo sapiens) (UniProt Q96PH1); experiment: NOX5-dependent H2O2 signal modulators, primary screen, NOX inhibitor project, cell-based, HEK293-NOX5, Amplex Red fluorescence (AID 1161); conditions: HEK293-NOX5, ionomycin, 45 min, higher = more signal
NADPH oxidase 5 (Homo sapiens), sequence (Q96PH1 whole entry, looked up): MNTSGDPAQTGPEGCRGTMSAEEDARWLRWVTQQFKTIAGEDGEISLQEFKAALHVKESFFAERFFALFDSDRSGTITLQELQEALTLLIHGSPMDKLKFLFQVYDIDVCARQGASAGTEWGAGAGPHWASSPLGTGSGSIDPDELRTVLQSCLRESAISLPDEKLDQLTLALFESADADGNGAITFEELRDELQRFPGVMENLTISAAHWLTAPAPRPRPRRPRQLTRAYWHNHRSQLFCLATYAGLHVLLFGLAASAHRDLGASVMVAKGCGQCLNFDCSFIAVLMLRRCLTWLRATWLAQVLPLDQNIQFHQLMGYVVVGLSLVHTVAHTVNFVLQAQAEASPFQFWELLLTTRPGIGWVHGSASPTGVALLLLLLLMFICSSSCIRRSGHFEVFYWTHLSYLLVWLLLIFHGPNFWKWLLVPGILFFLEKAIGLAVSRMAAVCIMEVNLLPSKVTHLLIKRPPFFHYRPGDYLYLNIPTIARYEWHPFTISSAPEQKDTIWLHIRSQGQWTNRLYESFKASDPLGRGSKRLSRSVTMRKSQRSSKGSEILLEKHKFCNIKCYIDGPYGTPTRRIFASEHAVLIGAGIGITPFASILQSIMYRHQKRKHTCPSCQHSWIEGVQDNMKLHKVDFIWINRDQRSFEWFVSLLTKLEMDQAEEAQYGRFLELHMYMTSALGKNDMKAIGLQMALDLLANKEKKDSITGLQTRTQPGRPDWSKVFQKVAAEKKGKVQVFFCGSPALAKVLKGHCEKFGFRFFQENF

NADPH oxidase 4 (Homo sapiens), sequence (Q9NPH5 whole entry, looked up): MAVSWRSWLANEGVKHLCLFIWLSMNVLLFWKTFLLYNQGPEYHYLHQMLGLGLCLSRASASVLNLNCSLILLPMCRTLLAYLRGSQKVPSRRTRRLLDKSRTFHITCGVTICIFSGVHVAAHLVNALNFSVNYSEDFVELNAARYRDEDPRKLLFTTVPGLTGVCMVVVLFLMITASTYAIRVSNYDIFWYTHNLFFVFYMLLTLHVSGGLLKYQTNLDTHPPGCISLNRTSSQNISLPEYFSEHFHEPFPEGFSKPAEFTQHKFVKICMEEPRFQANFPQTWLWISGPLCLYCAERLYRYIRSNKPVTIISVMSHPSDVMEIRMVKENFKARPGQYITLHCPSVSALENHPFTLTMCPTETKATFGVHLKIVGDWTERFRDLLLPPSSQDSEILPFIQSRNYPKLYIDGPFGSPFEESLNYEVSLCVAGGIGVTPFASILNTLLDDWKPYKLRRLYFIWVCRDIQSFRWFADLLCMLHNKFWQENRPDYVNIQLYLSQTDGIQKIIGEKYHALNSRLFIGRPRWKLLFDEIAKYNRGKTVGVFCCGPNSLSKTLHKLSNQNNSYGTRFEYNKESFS
NADPH oxidase 2 (Homo sapiens), sequence (P04839 whole entry, looked up): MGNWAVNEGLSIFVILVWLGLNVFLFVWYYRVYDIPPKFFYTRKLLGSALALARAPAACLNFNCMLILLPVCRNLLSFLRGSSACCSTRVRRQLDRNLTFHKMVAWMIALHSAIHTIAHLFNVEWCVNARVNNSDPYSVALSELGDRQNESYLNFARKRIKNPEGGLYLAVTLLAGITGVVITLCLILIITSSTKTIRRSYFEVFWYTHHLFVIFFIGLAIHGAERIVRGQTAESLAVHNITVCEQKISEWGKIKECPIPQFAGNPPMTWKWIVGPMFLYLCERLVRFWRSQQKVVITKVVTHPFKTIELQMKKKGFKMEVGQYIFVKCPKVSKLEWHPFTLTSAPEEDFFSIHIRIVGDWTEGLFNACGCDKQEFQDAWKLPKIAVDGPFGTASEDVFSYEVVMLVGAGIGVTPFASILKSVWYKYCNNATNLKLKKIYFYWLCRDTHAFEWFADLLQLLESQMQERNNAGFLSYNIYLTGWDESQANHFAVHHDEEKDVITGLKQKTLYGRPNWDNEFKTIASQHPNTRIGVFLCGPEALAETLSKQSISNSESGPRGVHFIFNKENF

Structure (SMILES)	z-score [1]	composite z-score [2]	z-score [3]	z-score [4]	z-score [5]	z-score [6]	z-score [7]	z-score [8]	z-score [9]	z-score [10]
COC(=O)[C@@]1(Cc2ccccc2)[C@H]2c3cc(C(=O)N(C)C)n(Cc4cc(C)n(C)n4)c3C[C@H]2CN1C(=O)c1ccccc1	-1.85 (inactive)	0.33	1.11 (inactive)	0.234 (inactive)	0.452 (inactive)	0.396 (inactive)	0.251	0.904 (inactive)	-0.925 (inactive)	-2.11
CC(C)C(=C=CC[C@H](O)c1cccc(OCCO)c1)C[C@H](O)COCc1ccccc1	0.142 (inactive)	0.0455	12.8 (active)	2.04 (inactive)	0.367 (inactive)	0.627 (inactive)	-0.145	-1.77 (inactive)	-0.716 (inactive)	-2.13
N[C@@H](Cc1ccccc1)Cn1cc(-c2ccccc2)nn1	-2.54 (inactive)	0.271	5.12 (inactive)	0.745 (inactive)	0.0287 (inactive)	0.53 (inactive)	-0.209	0.659 (inactive)	0.45 (inactive)	0.448
CC(C)C(=C=CC[C@H](O)c1ccccc1OCCO)C[C@H](O)c1ccccn1	0.843 (inactive)	0.129	4.75 (inactive)	0.673 (inactive)	2.42 (inactive)	0.454 (inactive)	1.16	-0.222 (inactive)	-0.323 (inactive)	-1.28
COc1ccc([Si](C)(C)[C@H]2[C@H](CCn3cc(CCO)nn3)O[C@@]3(C(=O)N(Cc4ccc(N5CCOC5=O)cc4)c4ccccc43)[C@@H]2C)cc1	0.176 (inactive)	0.308	33.4 (active)	34.8 (active)	2.62 (inactive)	6.01 (inactive)	0.711	-0.564 (inactive)	2.16 (inactive)	-0.419
CCCC[C@H]1OB(O)C[C@H]2C1=C(C)C[C@H]1C(=O)N(Cc3ccccc3)C(=O)[C@H]12	1.53 (inactive)	-0.147	1.27 (inactive)	0.0503 (inactive)	-0.348 (inactive)	0.157 (inactive)	0.918	0.0393 (inactive)	0.765 (inactive)	0.789
COc1ccc(C#Cc2ccc3c(c2)[C@]2(C(=O)N3)[C@H](c3ccc(O)cc3)N3[C@H](c4ccccc4)[C@H](c4ccccc4)OC(=O)[C@H]3[C@@H]2C(=O)N2CCCCCCC2)cc1	0.777 (inactive)	2.53	-0.212 (inactive)	-0.763 (inactive)	-0.272 (inactive)	-1.29 (inactive)	2.87	0.723 (inactive)	-0.00989 (inactive)	0.855
COCCOC(=O)N1C(=O)[C@@]2(c3cc(C#CCC(C(=O)OC)C(=O)OC)ccc31)[C@H](C(=O)N1CCN(c3ncccn3)CC1)[C@H]1C(=O)O[C@H](c3ccccc3)[C@H](c3ccccc3)N1[C@@H]2c1ccc(OCCO)cc1	3.02 (inactive)	-0.0511	17.3 (active)	3.12 (inactive)	-0.153 (inactive)	0.857 (inactive)	2.2	1.41 (inactive)	1.43 (inactive)	0.897
COC(=O)c1ccc(C(O)C2C=CC3C(=O)N(c4ccccc4)C(=O)C3N2Nc2ccc(C#N)cc2)o1 (stereo not given)	-0.855 (inactive)	0.117	6.87 (inactive)	1.66 (inactive)	1.36 (inactive)	0.975 (inactive)	-0.757	-0.499 (inactive)	-4.57 (inactive)	-2.23
CN(C)C(=O)[C@]1(CCC(=O)OC(C)(C)C)N=C(c2ccc(OCCCO)cc2)O[C@@H]1c1ccccc1N=[N+]=[N-]	0.761 (inactive)	1.33	31 (active)	29.8 (active)	1.37 (inactive)	2.34 (inactive)	-0.294	-4.53 (inactive)	-0.32 (inactive)	-1.98
COCCOC(=O)N1C(=O)[C@@]2(c3cc(C#Cc4ccc(OC)cc4)ccc31)[C@H](C(=O)N1CCN(c3ncccn3)CC1)[C@H]1C(=O)O[C@H](c3ccccc3)[C@H](c3ccccc3)N1[C@@H]2c1ccc(O)cc1	0.831 (inactive)	0.0773	1.39 (inactive)	-0.306 (inactive)	-0.119 (inactive)	-0.541 (inactive)	1.59	0.586 (inactive)	0.19 (inactive)	1.98
CC=CC(O)C1C=CC2C(=O)N(c3ccccc3)C(=O)C2N1Nc1ccc(C(C)C)cc1 (stereo not given)	-1.63 (inactive)	0.424	20.2 (active)	7.4 (inactive)	1.39 (inactive)	1.68 (inactive)	-0.521	-0.68 (inactive)	-3.67 (inactive)	-4.2
CC(=O)NCCCC[C@@H]1NC(=O)[C@@H]2C[C@H](C(=O)NCCCCN(C)C)[C@H](c3ccc(O)cc3)N2C1=O	1.62 (inactive)	-0.29	0.453 (inactive)	-0.233 (inactive)	1.13 (inactive)	0.153 (inactive)	-0.051	0.0273 (inactive)	0.192 (inactive)	0.546
O=C1[C@]2(CO)C=C(Br)[C@@H](C[C@@H]2c2ccccc2)[C@@]12CO2	0.168 (inactive)	-0.188	0.0883 (inactive)	0.0579 (inactive)	-0.533 (inactive)	-0.187 (inactive)	-0.364	0.538 (inactive)	0.662 (inactive)	-0.211
Cc1c(NC(=O)CC#N)c(=O)n(-c2ccccc2)n1C	1.47 (inactive)	-0.193	-0.794 (inactive)	-1.31 (inactive)	-0.202 (inactive)	-1.31 (inactive)	2.17	-0.463 (inactive)	-0.0592 (inactive)	0.66
COc1ccc([Si](C)(C)[C@@H]2[C@@H](CCn3cc([C@H](O)c4ccccc4)nn3)O[C@]3(C(=O)N(Cc4ccc(N5C(=O)c6cccc7cccc5c67)cc4)c4ccccc43)[C@H]2C)cc1	0.74 (inactive)	-0.14	1.23 (inactive)	-0.611 (inactive)	0.957 (inactive)	-0.68 (inactive)	1.11	0.584 (inactive)	1.01 (inactive)	-0.539
COc1ccc([Si](C)(C)[C@H]2[C@H](CCn3cc([C@H](O)c4ccccc4)nn3)O[C@@]3(C(=O)N(Cc4cccc(N5CCC5=O)c4)c4ccccc43)[C@@H]2C)cc1	2.02 (inactive)	0.167	9.44 (active)	0.475 (inactive)	-0.272 (inactive)	-0.87 (inactive)	1.77	0.0292 (inactive)	1.09 (inactive)	2.04
C[C@]1(C(=O)NCc2ccccc2)c2ccccc2C(=O)N(Cc2cc(F)cc(C(F)(F)F)c2)[C@H]1c1ccc(CO)cc1	0.537 (inactive)	-0.101	5.2 (inactive)	1.01 (inactive)	1.12 (inactive)	0.38 (inactive)	-0.239	-1.29 (inactive)	0.26 (inactive)	-0.151
O=C1C2C=CC(C(O)c3ccc(B(O)O)cc3)N(Nc3ccccc3)C2C(=O)N1c1ccccc1 (stereo not given)	-1.52 (inactive)	0.0315	1.07 (inactive)	-0.447 (inactive)	0.977 (inactive)	-0.447 (inactive)	0.64	-3.57 (inactive)	-5.02 (inactive)	-7.63
COCCCNC(=O)[C@@]1(c2ccc([N+](=O)[O-])cc2)CC(=O)N(CC23CC4CC(CC(C4)C2)C3)[C@@H]1c1ccc(CO)cc1	0.697 (inactive)	0.616	4.55 (inactive)	0.958 (inactive)	1.47 (inactive)	0.888 (inactive)	0.0694	-0.237 (inactive)	-1.44 (inactive)	-1.74
CCCNC(=O)[C@@H]1c2ccccc2C(=O)N(Cc2ccccc2)[C@H]1c1ccc(CO)cc1	-0.731 (inactive)	-0.0508	1.36 (inactive)	-0.325 (inactive)	1.41 (inactive)	0.0842 (inactive)	0.0533	-0.802 (inactive)	-1.63 (inactive)	-2.53
CC(=O)Nc1cc(Br)ccc1C(=O)O	-0.657 (inactive)	0.0494	0.552 (inactive)	0.501 (inactive)	-0.904 (inactive)	0.305 (inactive)	-0.107	0.385 (inactive)	-0.128 (inactive)	-0.269
CCCN1C(=O)[C@@]2(CCC(=O)OC(C)(C)C)N=C(c3ccc(OCCCO)cc3)O[C@H]2c2ccccc21	0.42 (inactive)	-0.358	35.9 (active)	37.4 (active)	3.51 (inactive)	9.08 (active)	0.237	-2.74 (inactive)	-0.665 (inactive)	-1.96
O=c1cccc(CCc2ccccc2)o1	-1.21 (inactive)	-0.15	1.83 (inactive)	0.584 (inactive)	-0.13 (inactive)	0.339 (inactive)	-0.467	0.378 (inactive)	0.12 (inactive)	-0.339
CN1CCC(CCCO)=CC1c1ccc(CN2CCCC2)cc1 (stereo not given)	0.112 (inactive)	0.663	-0.274 (inactive)	-0.201 (inactive)	-0.0797 (inactive)	-0.111 (inactive)	-0.494	-3.22 (inactive)	-0.765 (inactive)	-0.482
[N-]=[N+]=Nc1ccccc1[C@H]1OC(c2ccc(OCCCO)cc2)=N[C@@]1(CCS(=O)(=O)c1ccccc1)C(=O)O	0.671 (inactive)	0.373	31.2 (active)	24.9 (active)	1.32 (inactive)	4.75 (inactive)	-0.351	-2.11 (inactive)	0.851 (inactive)	-0.73

Source: PubChem BioAssay
